# Measured values: the supplement of paper PMC11732987, “Enantioselective OTUD7B fragment discovery through chemoproteomics screening and high-throughput optimisation” (Communications Chemistry, 2025)
# A number with no mark means an inactive call.
# Key:
# Assay in all cases: log2 ratio of Biotin-Ahx-Ub-VS probe labelling (fragment/DMSO); higher = less target engagement (more negative = stronger competition), active = hit call of the paper (q ≤ 0.05, log2 ratio ≤ -1)
# Settings in all cases: compound concentration: 200 uM; treatment time: 3 h
# [1] = target: T1, ALG13 (UniProt Q9NP73)
# T1 sequence (whole entry): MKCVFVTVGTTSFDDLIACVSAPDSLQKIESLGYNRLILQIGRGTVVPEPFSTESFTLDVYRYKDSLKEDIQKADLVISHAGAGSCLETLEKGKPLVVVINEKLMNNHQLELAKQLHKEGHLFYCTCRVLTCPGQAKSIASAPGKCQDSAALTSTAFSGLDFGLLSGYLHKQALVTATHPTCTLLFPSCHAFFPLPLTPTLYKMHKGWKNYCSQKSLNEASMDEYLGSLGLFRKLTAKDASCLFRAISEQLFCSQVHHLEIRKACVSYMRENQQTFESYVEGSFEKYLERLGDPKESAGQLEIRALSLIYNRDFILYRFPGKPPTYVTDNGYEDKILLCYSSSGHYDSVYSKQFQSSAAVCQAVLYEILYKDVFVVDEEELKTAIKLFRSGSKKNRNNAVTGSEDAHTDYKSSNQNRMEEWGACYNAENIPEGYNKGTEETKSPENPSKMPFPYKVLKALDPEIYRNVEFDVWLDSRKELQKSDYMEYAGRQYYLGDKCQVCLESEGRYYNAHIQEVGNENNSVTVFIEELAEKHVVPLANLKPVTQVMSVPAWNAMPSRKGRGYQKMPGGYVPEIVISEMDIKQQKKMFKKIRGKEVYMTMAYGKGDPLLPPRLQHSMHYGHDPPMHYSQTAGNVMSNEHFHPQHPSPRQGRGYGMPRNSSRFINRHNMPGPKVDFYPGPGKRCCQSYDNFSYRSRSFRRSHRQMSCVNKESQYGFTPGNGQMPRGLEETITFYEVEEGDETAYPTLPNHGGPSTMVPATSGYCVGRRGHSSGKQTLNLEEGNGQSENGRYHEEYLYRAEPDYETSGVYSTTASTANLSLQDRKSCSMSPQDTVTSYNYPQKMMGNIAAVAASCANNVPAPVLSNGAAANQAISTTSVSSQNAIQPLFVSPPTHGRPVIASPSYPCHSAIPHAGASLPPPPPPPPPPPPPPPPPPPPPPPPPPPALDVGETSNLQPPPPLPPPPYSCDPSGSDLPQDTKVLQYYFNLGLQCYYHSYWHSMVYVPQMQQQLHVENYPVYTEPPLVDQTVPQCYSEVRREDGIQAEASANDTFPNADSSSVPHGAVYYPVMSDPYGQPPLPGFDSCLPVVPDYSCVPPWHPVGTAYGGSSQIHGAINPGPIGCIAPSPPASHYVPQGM
# Method in brief: (§1)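 Using Biotin-Ahx-Ub-VS at 0.5 µM final for 1 h, DUBs were labelled in HEK293T lysate (495 µg per sample) that had first been treated in triplicate with fragment at 200 µM or vehicle for 3 h. NeutrAvidin enrichment, LysC and trypsin digestion and diaPASEF LC-MS/MS followed. Spectronaut label-free quantities were global-median-normalised. Values are average log2 fragment/vehicle ratios by unpaired t-test, using proteins with ≥2 unique peptides.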
# [2] = target: ATXN3 (UniProt P54252)
# Sequence of ATXN3 (P54252 whole entry): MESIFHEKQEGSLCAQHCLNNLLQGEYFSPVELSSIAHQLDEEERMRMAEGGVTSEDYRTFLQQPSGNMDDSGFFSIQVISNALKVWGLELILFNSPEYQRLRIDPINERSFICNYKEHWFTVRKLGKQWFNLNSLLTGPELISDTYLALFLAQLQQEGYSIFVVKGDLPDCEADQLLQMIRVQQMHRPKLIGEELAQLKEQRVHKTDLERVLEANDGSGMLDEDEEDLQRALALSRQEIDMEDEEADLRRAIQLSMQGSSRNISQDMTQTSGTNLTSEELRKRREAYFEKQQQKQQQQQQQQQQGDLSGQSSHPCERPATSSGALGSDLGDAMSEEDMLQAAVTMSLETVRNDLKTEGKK
# Method in brief: as §1
# [3] = target: T2, BAP1 (UniProt Q92560)
# T2 sequence (whole entry): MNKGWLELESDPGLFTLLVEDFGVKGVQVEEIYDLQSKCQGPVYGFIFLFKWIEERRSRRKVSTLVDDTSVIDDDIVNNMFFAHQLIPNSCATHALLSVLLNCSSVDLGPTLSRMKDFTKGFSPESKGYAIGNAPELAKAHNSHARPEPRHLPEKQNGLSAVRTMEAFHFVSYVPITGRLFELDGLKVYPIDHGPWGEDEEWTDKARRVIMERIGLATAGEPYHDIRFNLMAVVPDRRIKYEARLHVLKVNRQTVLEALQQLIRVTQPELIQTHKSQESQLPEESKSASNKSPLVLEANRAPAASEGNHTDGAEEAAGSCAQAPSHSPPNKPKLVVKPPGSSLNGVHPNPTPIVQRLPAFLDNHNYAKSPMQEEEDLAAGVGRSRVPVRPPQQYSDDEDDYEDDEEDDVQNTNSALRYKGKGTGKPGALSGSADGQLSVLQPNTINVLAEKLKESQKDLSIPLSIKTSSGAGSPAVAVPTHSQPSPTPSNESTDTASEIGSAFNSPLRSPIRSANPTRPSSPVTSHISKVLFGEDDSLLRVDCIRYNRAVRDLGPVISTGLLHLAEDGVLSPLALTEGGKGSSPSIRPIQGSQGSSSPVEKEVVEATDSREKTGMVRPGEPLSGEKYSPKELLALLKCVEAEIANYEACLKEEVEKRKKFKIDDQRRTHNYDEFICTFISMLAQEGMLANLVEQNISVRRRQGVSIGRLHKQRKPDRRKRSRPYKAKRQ
# Method in brief: as §1
# [4] = target: EIF3F (UniProt O00303)
# Sequence of EIF3F (O00303 whole entry): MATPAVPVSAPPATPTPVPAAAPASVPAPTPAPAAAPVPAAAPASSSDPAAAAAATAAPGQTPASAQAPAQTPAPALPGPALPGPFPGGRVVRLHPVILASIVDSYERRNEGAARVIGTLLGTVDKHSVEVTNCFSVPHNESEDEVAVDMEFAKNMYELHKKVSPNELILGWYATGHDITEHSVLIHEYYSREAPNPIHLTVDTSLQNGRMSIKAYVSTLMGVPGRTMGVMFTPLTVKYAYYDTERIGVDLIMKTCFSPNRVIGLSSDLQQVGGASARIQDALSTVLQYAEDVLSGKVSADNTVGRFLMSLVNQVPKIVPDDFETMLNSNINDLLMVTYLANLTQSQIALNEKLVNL
# Method in brief: as §1
# [5] = target: EIF3H (UniProt O15372)
# Sequence of EIF3H (O15372 whole entry): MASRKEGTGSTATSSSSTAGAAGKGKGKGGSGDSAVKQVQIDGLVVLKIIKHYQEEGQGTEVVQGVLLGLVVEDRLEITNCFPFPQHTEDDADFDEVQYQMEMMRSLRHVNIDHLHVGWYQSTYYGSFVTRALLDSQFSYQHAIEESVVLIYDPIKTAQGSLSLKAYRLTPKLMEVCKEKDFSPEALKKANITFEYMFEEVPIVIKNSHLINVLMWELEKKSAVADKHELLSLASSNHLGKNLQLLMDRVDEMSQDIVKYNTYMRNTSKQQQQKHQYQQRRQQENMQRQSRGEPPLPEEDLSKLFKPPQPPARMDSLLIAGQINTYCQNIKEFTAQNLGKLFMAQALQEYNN
# Method in brief: as §1
# [6] = target: T3, FAM105A (UniProt Q9NUU6)
# T3 sequence (whole entry): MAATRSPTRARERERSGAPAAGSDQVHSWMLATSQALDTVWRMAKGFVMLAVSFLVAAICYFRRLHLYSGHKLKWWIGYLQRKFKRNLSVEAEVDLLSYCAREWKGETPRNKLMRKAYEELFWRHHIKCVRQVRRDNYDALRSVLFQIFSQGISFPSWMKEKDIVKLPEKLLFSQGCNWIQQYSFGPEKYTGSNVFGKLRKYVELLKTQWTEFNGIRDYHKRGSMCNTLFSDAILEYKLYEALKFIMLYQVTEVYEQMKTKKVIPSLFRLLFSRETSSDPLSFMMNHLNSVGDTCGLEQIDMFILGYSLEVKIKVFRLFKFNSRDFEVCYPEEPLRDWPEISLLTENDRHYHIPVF
# Method in brief: as §1
# [7] = target: OTUB1 (UniProt Q96FW1)
# Sequence of OTUB1 (Q96FW1 whole entry): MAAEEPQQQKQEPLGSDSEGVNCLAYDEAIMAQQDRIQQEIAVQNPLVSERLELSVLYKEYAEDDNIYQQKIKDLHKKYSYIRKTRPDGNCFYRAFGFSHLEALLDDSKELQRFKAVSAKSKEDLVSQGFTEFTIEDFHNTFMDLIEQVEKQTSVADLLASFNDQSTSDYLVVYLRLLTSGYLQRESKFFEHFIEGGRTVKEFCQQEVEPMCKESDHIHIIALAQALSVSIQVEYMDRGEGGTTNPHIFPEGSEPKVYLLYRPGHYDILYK
# Method in brief: as §1
# [8] = target: T4, OTUD4 (UniProt Q01804)
# T4 sequence (whole entry): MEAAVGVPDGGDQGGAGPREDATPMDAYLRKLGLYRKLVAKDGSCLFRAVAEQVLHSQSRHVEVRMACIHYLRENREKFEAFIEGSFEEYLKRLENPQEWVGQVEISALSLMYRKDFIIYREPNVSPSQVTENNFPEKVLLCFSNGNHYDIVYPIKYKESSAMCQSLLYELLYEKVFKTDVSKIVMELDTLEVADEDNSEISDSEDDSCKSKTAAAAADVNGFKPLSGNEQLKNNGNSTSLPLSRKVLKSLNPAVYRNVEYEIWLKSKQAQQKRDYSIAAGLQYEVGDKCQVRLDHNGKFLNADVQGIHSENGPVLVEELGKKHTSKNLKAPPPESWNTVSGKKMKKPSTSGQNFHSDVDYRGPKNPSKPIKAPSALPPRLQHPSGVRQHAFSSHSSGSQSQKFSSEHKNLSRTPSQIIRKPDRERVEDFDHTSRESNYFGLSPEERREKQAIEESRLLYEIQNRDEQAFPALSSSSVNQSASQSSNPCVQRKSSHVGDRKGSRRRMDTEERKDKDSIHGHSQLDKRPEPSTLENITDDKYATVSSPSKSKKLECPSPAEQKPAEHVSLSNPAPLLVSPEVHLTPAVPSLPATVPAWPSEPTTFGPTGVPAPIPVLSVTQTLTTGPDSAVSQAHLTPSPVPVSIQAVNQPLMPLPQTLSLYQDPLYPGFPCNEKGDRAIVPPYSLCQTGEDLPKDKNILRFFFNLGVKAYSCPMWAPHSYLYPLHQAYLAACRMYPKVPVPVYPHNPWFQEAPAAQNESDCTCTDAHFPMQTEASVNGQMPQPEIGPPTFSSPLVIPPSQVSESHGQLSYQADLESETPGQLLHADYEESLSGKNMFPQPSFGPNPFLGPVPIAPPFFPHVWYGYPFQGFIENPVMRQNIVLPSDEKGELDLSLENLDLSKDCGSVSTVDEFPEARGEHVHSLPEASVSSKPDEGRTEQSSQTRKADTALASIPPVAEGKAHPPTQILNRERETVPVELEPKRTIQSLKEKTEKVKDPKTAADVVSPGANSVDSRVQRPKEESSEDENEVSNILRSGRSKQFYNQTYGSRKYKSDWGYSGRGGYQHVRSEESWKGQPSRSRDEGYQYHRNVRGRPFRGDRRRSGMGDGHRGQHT
# Method in brief: as §1
# [9] = target: T5, OTUD5 (UniProt Q96G74)
# T5 sequence (whole entry): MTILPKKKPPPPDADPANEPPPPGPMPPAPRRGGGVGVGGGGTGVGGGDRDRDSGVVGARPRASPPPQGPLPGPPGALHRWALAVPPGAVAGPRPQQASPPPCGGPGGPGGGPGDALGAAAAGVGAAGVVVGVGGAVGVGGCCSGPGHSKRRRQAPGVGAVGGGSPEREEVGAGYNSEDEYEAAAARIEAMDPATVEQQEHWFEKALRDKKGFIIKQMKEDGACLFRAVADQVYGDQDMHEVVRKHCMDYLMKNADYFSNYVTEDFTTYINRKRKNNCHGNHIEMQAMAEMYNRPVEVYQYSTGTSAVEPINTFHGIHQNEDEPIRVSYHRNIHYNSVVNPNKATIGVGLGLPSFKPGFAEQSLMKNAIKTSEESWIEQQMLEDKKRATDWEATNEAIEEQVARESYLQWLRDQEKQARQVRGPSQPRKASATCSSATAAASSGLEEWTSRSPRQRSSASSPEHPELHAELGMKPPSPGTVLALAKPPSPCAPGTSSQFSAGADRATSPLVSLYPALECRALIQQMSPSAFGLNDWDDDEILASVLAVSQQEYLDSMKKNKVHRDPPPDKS
# Method in brief: as §1
structure (smiles),measurement,setting,value
CN(C)S(=O)(=O)c1ccccc1CNC(=O)CCl,log2 ratio of Biotin-Ahx-Ub-VS probe labelling,[1],0.242
same,log2 ratio of Biotin-Ahx-Ub-VS probe labelling,[2],-0.137
same,log2 ratio of Biotin-Ahx-Ub-VS probe labelling,[3],-1.09 (active)
same,log2 ratio of Biotin-Ahx-Ub-VS probe labelling,[4],-0.0947
same,log2 ratio of Biotin-Ahx-Ub-VS probe labelling,[5],0.29
same,log2 ratio of Biotin-Ahx-Ub-VS probe labelling,[6],-0.0283
same,log2 ratio of Biotin-Ahx-Ub-VS probe labelling,[7],-0.0251
same,log2 ratio of Biotin-Ahx-Ub-VS probe labelling,[8],-0.249
same,log2 ratio of Biotin-Ahx-Ub-VS probe labelling,[9],-0.29
